Hits are enriched below; roughly 2.4% of the tested compounds scored in any of these assays.
WRN helicase inh – inhibitors of human WRN helicase | Q14191 | WRN helicase unwinding, fluorescent forked duplex, kinetic | Potency, µM (highest dose often 114 µM), inactives show top-dose activity change, negative = inhibition, most hits filed as inhibitors | 0.46% of 360,000 active | AID 651768; also: % is scaled to controls: 0 for no effect and ±100 for the full control effect; nearly all actives have a fitted effect of over 55% in size
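Screening of the MLSMR collection measured strand separation of a quenched forked DNA duplex (100 nM) by 20 nM WRN with 2 mM ATP, all final. Compounds were preincubated with enzyme 15 min at room temperature.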
Pol iota inh – inhibitors of human DNA polymerase iota | Q9UNA4 | Pol iota fluorescent replication assay, 10 min | Potency, µM (top dose mostly 115 µM), inactives show at the highest dose activity, negative = inhibition, actives largely listed as inhibitors | 1% of 390,000 active
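Fluorescent replication assay read twice, at 0 min and 10 min after adding 50 nM (final) substrate. Enzyme (10 nM) and compounds were first incubated 15 min at room temperature; enzyme-free buffer wells were negative controls.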
FEN1 inh – inhibitors of human flap endonuclease 1; Recombinant FEN1 flap cleavage, fluorescence, 15 min; Potency, µM (titrated, usually from 114 µM), for inactives: at the highest dose activity change, negative = inhibition, hits mostly inhibitors; AID 588795; 0.35% of 390,000 active; P39748; also: % is scaled to controls: 0 for no effect and ±100 for the full control effect; nearly all actives have a fitted effect of over 65% in size
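FEN1 at 10 nM preincubated with compounds 15 min at room temperature, then flap DNA substrate added at 50 nM final. Signal read at 0 and 15 min; concentration-response fitted with four-parameter Hill equation.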
Pol beta inh – inhibitors of human DNA polymerase beta | P06746 | Pol beta primer extension/strand displacement, fluorescence kinetic | Potency, µM (doses to about 114 µM), inactives show top-dose activity change, negative = inhibition, hits mostly inhibitors | 1.3% of 340,000 active | AID 485314; also: % is scaled to controls: 0 for no effect and ±100 for the full control effect
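Pol beta (10 nM) was preincubated with compound for 15 min at room temperature. The reaction was then started with 50 nM substrate and read immediately and after a further 10 min at room temperature.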
Pol eta inh-1 – inhibitors of human DNA polymerase eta | 1.2% of 390,000 active | Q9Y253 | Potency, µM (highest dose often 114 µM), without a hit: at the highest dose activity change, negative = inhibition, most hits filed as inhibitors | recombinant Pol eta, fluorescent DNA replication assay; also: % is scaled to controls: 0 for no effect and ±100 for the full control effect
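Pol eta at 10 nM preincubated with compounds 15 min at room temperature; reaction started with fluorescent substrate (50 nM final) and read kinetically at 0 and 10 min.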
Pol kappa inh-1 – inhibitors of human DNA polymerase kappa. purified Pol kappa, fluorescent DNA synthesis assay, 10 min. Potency, µM (top dose mostly 107 µM), without a hit: top-dose activity, negative = inhibition, usual class: inhibitors. 0.53% of 400,000 active. AID 588579; also: % is scaled to controls: 0 for no effect and ±100 for the full control effect
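First, compounds were pin-transferred onto 10 nM Pol kappa. After 15 min at room temperature, substrate was added to 50 nM final. Fluorescence was then measured kinetically at 0 and 10 min.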
Pol iota confirm – Confirm cherry-picked inhibitors of human polymerase iota | Potency, µM, hits mostly inhibitors | 77% of 1,500 active | AID 720496 | Pol iota primer extension, TAMRA/BHQ fluorescence | shares compounds with Pol kappa inh-1
Pol kappa inh-2 – Pol kappa (human) inhibition, cherry-pick confirmation; Potency, µM, most hits filed as inhibitors; shares compounds with Pol eta inh-1; purified Pol-kappa, fluorescent strand-displacement substrate; 76% of 920 active
Pol eta inh-2 – confirmation of human DNA polymerase eta inhibitors. shares compounds with Pol eta inh-1. Pol eta primer extension, TAMRA/BHQ fluorescence, 10 min. Potency, µM, most hits filed as inhibitors. 64% of 2,600 active
* hit, by the source's call; ? = inconclusive; · = no result given; [ ] = dose if it differs, or a comment. Calls follow the shape of the dose curve; as a rule, active = well fitted curve in the direction sought with a large enough effect; inconclusive = small, poorly fitted or top-dose-only effect, or another doubt; inactive = no such curve, though single readings can be large; an effect the other way counts as inactive or inconclusive. Potency is read from the fitted curve at half-maximal effect.

SMILES	WRN helicase inh	Pol iota inh	FEN1 inh	Pol beta inh	Pol eta inh-1	Pol kappa inh-1	Pol iota confirm	Pol eta inh-2	others
O=C(O)c1cccc(-n2cccc2/C=C2\NC(=O)N(Cc3ccc(F)cc3)C2=O)c1	?	22.4µM*	?	11.2µM*	20µM*	79.4µM*	67*	30.1*
O=C(c1cc(C(F)(F)F)cc(C(F)(F)F)c1)N1CCC2(CCN(Cc3ccncc3)CC2)CC1	·	·	·	·	·	-6.2%[60.1 µM]	·	·
O=[N+]([O-])c1ccccc1NC(=S)N/N=C/c1ccc(O)c(O)c1	10.6µM*	8.91µM*	-27.1%	3.55µM*	3.55µM*	20µM*	47.4*	21.3*
Cc1cccc(NC(=O)CNC(=O)c2cccc(-n3cccc3)c2)c1C	?	7.94µM*	?	·	3.16µM*	31.6µM*	9.47*	9.53*
C=CCn1c(SCC(=O)NCC2CCCO2)nc2scc(-c3ccccc3)c2c1=O (configuration not stated)	3.8%	-0.9%	-1.5%	1.8%	-13.2%	-5.1%	·	·
CCn1c(CSc2ncn[nH]2)nc2cc(C(=O)O)ccc21	-24.3%	16.3%	1.3%	7.6%	3.2%	4.5%	·	·
O=C(O)COc1ccc2c(c1)O/C(=C\c1ccco1)C2=O	?	11.2µM*	?	31.6µM*	5.01µM*	79.4µM*	26.7*	30.1*	Pol kappa inh-2=6.7*
Cc1cc(C)c2c(c1)NC(C(=O)O)C1CC=CC21 (configuration not stated)	50.1µM*	12.6µM*	44.7µM*	?	11.2µM*	25.1µM*	26.7*	23.9*	Pol kappa inh-2=6.7*
COCCCNC(=O)c1c[nH]c2ccc(S(=O)(=O)N(C)c3ccccc3C)cc2c1=O	0.6%[57.1 µM]	53.3%	11.1%	1.1%	-24.6%	-0.4%	·	·
CS(=O)(=O)Nc1c(O)ccc2c1CCCC2C1=NCCN1 (configuration not stated)	·	·	·	·	·	-1.7%[19.4 µM]	·	·
CC(C)[C@H](NC(=O)C1CC(=O)N(c2ccc3c(c2)OCO3)C1)C(=O)NC1CCCC1 (some centres not stated)	-15.8%[11.6 µM]	16.0%	7.8%	?	31.6µM*	5.2%	?	75.7*
CC(=O)Nc1ccc(/C(C)=N/Nc2nc(Nc3ccccc3)nc(N3CCOCC3)n2)cc1	-2.7%	97.7%	-16.6%	-7.3%	-16.7%	-7.4%	·	·
COc1c(N2CCN[C@H](C)C2)c(F)cc2c(=O)c(C(=O)O)cn(C3CC3)c12	0.3%	-20.5%	-27.5%	?	-3.0%	-5.8%	·	·
Cn1c(SCc2ccccc2)nccc1=O	2.8%	51.8%	4.1%	·	-20.9%	-1.0%	·	·
COc1ccc(Cl)cc1C(=O)NNC(=O)CCNC(=O)c1ccccc1	0.5%	·	·	·	-8.7%	·	·	·
COc1ccc(NC(=S)N2CCC3CC2c2c(Cl)cccc23)c(OC)c1 (configuration not stated)	-0.3%	·	·	·	-11.2%	·	·	·
Cn1ccsc1=NC(=O)c1ccc([N+](=O)[O-])o1	?	25.1µM*	-17.6%	7.5%	39.8µM*	?	33.6*	42.6*
CCC(COC)Oc1cc(NCc2ccccc2)c2ncn(C(C)C)c2c1 (configuration not stated)	?	3.16µM*	?	·	79.4µM*	4.8%	47.4*	75.7*
C=C(C)C(=O)Nc1cccc(C2=NOC3(C2)C[C@H](C(N)=O)N(C(=O)c2ccccc2C(=O)c2ccccc2)C3)c1 (some centres not stated)	?	44.7µM*	-3.8%	8.91µM*	5.62µM*	?	47.4*	19*
CCn1c2ccccc2c2cc(NC(=O)COC(=O)c3ccc(NC(=O)CC#N)cc3)ccc21	?	22.4µM*	?	·	?	22.4µM*	?	60.1*

From PubChem BioAssay
